# Bioassay records as filed in PubChem.
# Most compounds without a hit are left out; they make up all but 4% or so of the library.
# Rv3671c inh – Rv3671c (M. tuberculosis) protease inhibition. P9WHR9. inhibition, % at 5.96 µM. actives 0.048% (n = 320,000); in the data active = inhibition above about 38%;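 note: extracellular domain of Rv3671c used as enzyme; 0% = enzyme with DMSO and 100% = no enzyme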
# Target sequence (P9WHR9 whole entry, looked up, the tested form may be a part): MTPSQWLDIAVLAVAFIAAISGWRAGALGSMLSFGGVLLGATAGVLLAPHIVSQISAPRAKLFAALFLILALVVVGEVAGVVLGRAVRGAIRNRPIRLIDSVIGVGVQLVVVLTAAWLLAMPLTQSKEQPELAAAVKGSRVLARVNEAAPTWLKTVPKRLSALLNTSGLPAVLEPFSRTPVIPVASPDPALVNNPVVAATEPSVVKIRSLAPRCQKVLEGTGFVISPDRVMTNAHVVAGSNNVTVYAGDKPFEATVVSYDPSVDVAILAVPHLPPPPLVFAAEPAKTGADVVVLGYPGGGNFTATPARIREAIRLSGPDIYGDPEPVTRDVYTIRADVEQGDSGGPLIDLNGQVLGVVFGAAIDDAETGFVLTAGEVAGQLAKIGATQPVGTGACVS
# Mtb FBA inh – inhibits M. tuberculosis FBA enzyme; purified M. tuberculosis FBA, fluorescence read-out; inhibition, % at 1 µM; P9WQA3; AID 588726; actives 2.3% (n = 360,000);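 note: 0% = vehicle and 100% = reference inhibitor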
# RecA intein inh – Mtb RecA intein splicing inhibition; P9WHJ3; cell-free RecA intein splicing, fluorescence; actives 0.75% (n = 290,000); inhibition, % (concentration not given with the values); AID 2221; in the data active = inhibition above about 30%; inconclusive = no clear call, values can overlap the other calls;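 note: 0% = vehicle wells and 100% = reference inhibitor control wells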
# Mtb UGM inh – inhibitors of M. tuberculosis UDP-galactopyranose mutase | actives 0.06% (n = 320,000) | purified UGM, fluorescence polarization probe displacement | inhibition, % at 10 µM; in the data active = inhibition above about 10%, passing the limit was not always enough; inconclusive = no clear call, values can overlap the other calls
# GDH-TPI counter-1 – GDH-TPI coupled enzyme inhibition counter-screen; GDH-TPI coupled enzyme counterscreen, NADH absorbance; inhibition, % at 4.8 µM; actives 1.2% (n = 360,000); AID 588335; in the data active = inhibition above about 30%;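 note: 0% = DMSO wells and 100% = wells lacking the enzyme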
# Mtb bLac sens – beta-lactam sensitization of Mtb H37Rv. AID 434955. M. tuberculosis H37Rv growth with meropenem, percent inhibition. actives 0.27% (n = 330,000). inhibition, % at 25 µM; call rule not given here;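 note: growth measured after seven days incubation then overnight dye step; 0% = bacteria only wells and 100% = bacteria with antibiotic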
# Mtb FBA confirm – confirmation of M. tuberculosis fructose-bisphosphate aldolase inhibitors | inhibition, % at 1 µM | AID 651616 | shares compounds with Mtb FBA inh | actives 78% (n = 5,600) | purified M. tuberculosis FBA, fluorescence read-out;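 note: 0% = vehicle wells and 100% = reference inhibitor wells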
# GDH-TPI counter-2 – counter-screen for M. tuberculosis FBA inhibitors: GDH-TPI coupled enzyme inhibition | shares compounds with Mtb FBA inh | GDH-TPI coupled enzyme counterscreen, fluorescence | inhibition, % at 1 µM | actives 81% (n = 5,600) | AID 652141; in the data active = inhibition above about 10%
# Active calls of the source: *; ? = inconclusive; . = not tested or not shown; + = active, no number. Cut-off read from the data, not from the text of the source, unless noted: active = inhibition above about 27%; inactive = the rest.
SMILES,Rv3671c inh,Mtb FBA inh,RecA intein inh,Mtb UGM inh,GDH-TPI counter-1,Mtb bLac sens,Mtb FBA confirm,GDH-TPI counter-2
CCN1CCN(C(=O)COc2ccc3c(c2)C(=O)CC2(CCN(C(C)=O)CC2)O3)CC1,7,33*,-9,0,-6,-4,61*,56*
CCCCn1c(N)c(N(Cc2ccccc2OC)C(=O)C(C)C)c(=O)[nH]c1=O,1,2,-2,3,1,0,.,.
Cc1ccc(Nc2ccc3nonc3c2[N+](=O)[O-])cc1,6,-6,7,-2,3,6,.,.
COc1cccc(/C=C/C(=O)OCC(=O)c2c(N)n(C)c(=O)n(C)c2=O)c1,-1,63*,.,-2,19,12,86*,59*
CCOC(=O)c1cc2cc(OC)ccc2[nH]1,-3,41*,5,1,5,-7,45*,42*
OC[C@@H]1CN(Cc2ccco2)C[C@H](n2cnc3c(Nc4ccccc4)ncnc32)O1,.,7,.,.,-4,.,.,.
C(COC1CC2CC1C1C2CC2OC21)OC1CC2CC1C1C2CC2OC21 (configuration not stated),.,0,.,.,10,.,.,.
CCOc1ccc2[nH]c3c(NCCN(CC)CC)ncnc3c2c1,5,21,1,1,7,6,.,.
Cc1ccc(S(=O)(=O)c2cc3cc(Br)ccc3oc2=O)cc1,-3,-3,1,.,6,-2,.,.
COc1ccc(CCC(=O)N2CCN(C(=O)c3ccccc3)CC2)cc1,-7,3,-1,-1,-3,1,.,.
Cc1cc(=O)oc2cc(NC(=S)NNC(=O)c3c(Cl)cnn3C)ccc12,1,83*,-6,-1,35*,-6,43*,28*
CCC(C)Sc1ccc(-c2nc3ccc(C)cn3c2NCc2ccccc2)cc1 (configuration not stated),6,38*,.,.,15,-1,94*,75*
CCOC(=O)C1CCN(C(=O)c2cn(CCOC)c(=O)c3c2c2ccccc2n3C)CC1,4,46*,0,.,11,4,84*,68*
COc1cccc(C=Nc2ccccc2C(=O)Nc2nccs2)c1OC,-3,68*,-8,1,6,-4,156*,126*
c1ccc([C@H]2CN3C(=N2)Sc2ccccc23)cc1,-5,1,.,2,4,2,.,.
CC1CC(NC(=O)c2cc3c(=O)n4ccccc4nc3n2C)CC(C)(C)C1 (configuration not stated),2,72*,-205,1,7,3,71*,62*
CCOP(=O)(OCC)c1nc(-c2ccccc2)oc1NCc1ccccc1,-10,82*,9,4,8,10,24,13*
CCOC(=O)c1sc(C)c2c(=O)n(CCc3ccccc3)nnc12,-5,-7,12,1,-2,-14,.,.
O=C(NCc1ccc(F)cc1)Nc1ccc(Cl)cc1,0,1,-2,1,1,0,.,.
Cc1ccc(-c2cc(C(=O)NCCCN3CCOCC3)c3ccccc3n2)cc1,-4,50*,-11,1,13,-2,7,-5
CCOc1ccc(-c2cc(C(=O)NCCCN3CCCC3)c3ccccc3n2)cc1,-11,28*,1,2,21,5,12,16*
CN1C(=O)N(C)C(=O)C2(Cc3cc(N)ccc3N3CCN(c4ccccc4F)CC32)C1=O (configuration not stated),14,.,10,-2,.,3,.,.
CCN1CCN(c2oc(-c3ccc(OC)cc3)nc2C#N)CC1,5,32*,-3,-1,26,27,143*,119*
O=C(/C=C/c1ccco1)NCC(=O)N/N=C/c1ccccc1[N+](=O)[O-],-6,-4,-2,1,18,3,.,.
Cc1ccc(F)cc1NC(=O)c1cnccn1,8,-5,-2,3,-8,-1,.,.
SMILES,Rv3671c inh,Mtb FBA inh,RecA intein inh,Mtb UGM inh,GDH-TPI counter-1,Mtb bLac sens,Mtb FBA confirm,GDH-TPI counter-2
CCOc1cc(N2CCOCC2)c(OCC)cc1NC(=O)COC(=O)c1c(C)noc1C,.,-2,.,.,1,.,.,.
COc1ccc(N(C(=O)c2csnn2)C(C(=O)NC2CCCC2)c2ccccc2)cc1 (configuration not stated),-5,2,0,0,4,-6,.,.
Cc1ccc(-n2c(SCC(=O)Nc3ccc4c5c(cccc35)CC4)nc(O)c(C)c2=O)cc1,1,4,-4,3,-1,-14,.,.
Cc1ccc(-c2nc3ncccn3c2Nc2ccc3c(c2)OCCO3)cc1,7,-3,-2,0,6,5,.,.
O=c1[nH]c2ccccc2c(=O)c2ccccc12,.,1,.,.,12,.,.,.
O=c1[nH][nH]c(C(F)(F)F)c1C=Nc1ccccc1,6,1,.,1,1,-6,.,.
COc1ccc(-c2nc(C(=O)NCC3CCCO3)cc3c2[nH]c2ccccc23)cc1 (configuration not stated),-59,30*,3,1,9,-6,+,+
O=C(O)/C=C\C(=O)Nc1ccccc1C(=O)NCc1ccccc1,-1,52*,0,4,10,1,-5,-3
COc1ccc(OC)c(/C=N/NC(=O)CC2C(=O)NN=C2C)c1 (configuration not stated),0,68*,-1,-1,15,-19,42*,38*
Cc1ccc(C(=O)N2CCCN(c3nc4cc5c(cc4cc3C#N)OCO5)CC2)cc1,-4,45*,-213,2,10,-5,145*,88*
CCC[C@@H]1C=C(C(=O)OCC)[C@H](c2ccccc2)N1S(=O)(=O)c1ccc(C)cc1,.,4,.,.,.,.,.,.
CNC(=O)Oc1ccc(-c2cn3cc(C)ccc3n2)cc1,5,47*,1,0,13,8,38*,34*
C=CCOc1ccc(/C=N/n2nnnc2N)cc1OC,3,5,1,-1,25,2,.,.
O=C(NCC1CCCO1)c1onc(CSc2ccc(F)c(F)c2)c1C(=O)O (configuration not stated),-1,45*,0,3,-6,-5,92*,61*
Cc1c(OCC(=O)N2CCC(C(=O)O)CC2)ccc2c3c(c(=O)oc12)CCCC3,1,66*,.,4,18,-2,70*,58*
COc1ccc(CCNC(=O)CN2C(=O)COc3ccc(S(=O)(=O)N4CCOCC4)cc32)cc1OC,-2,-1,1,-1,-7,-11,.,.
CC1CCC2C(C1)Nc1c(C(=O)O)cccc1C2(C)C (configuration not stated),-4,77*,0,0,9,3,23,11*
COCc1cc(C)nc(N)c1C#N,-4,29*,-1,0,3,-16,+,+
COc1ccc2cc(C(=O)C3CCCN(C(=O)CCc4ccccn4)C3)ccc2c1 (configuration not stated),6,96*,3,0,9,-1,94*,62*
O=C1NCCc2c1[nH]c1ccc([N+](=O)[O-])cc21,6,-1,0,-5,8,2,.,.
CCCOC(=O)c1cc(-c2ccc(C=O)o2)ccc1Cl,-1,97*,2,-1,28,31,7,-5
CCOC(=O)c1cc(-c2cc3ccccc3o2)nc2c1c(=O)[nH]c(=O)n2CCOC,-8,46*,-55,0,5,29,2,1
